Assay results taken from PubChem BioAssay (Tox21).
Results filed as inconclusive are left out. Active and inactive are the calls of the source. Unless noted, the call rests on the fitted dose curve; in most records, active means well fitted curve in the direction sought with a large enough effect in the repeat runs; inconclusive means weak or mixed curves; inactive means no such curve, though single readings can be large; an effect the other way counts as inactive or inconclusive.

Legend:
[1] = qHTS assay to identify aromatase inhibitors - cell viability counter screen (AID 743084);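 further: cells stimulated with testosterone during compound exposure; nearly all actives have a fitted effect of over 55% in size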
[2] = target: Aryl hydrocarbon receptor (Homo sapiens) (UniProt P35869); test: qHTS assay to identify small molecule that activate the aryl hydrocarbon receptor (AhR) signaling pathway (AID 743085); further: nearly all actives have a fitted effect of over 15% in size; further: potency means the concentration at half of the fitted maximal effect;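 on activation: HG2L7.5c1 human HepG2 liver cells with stably integrated DRE-driven firefly reporter; series mostly up to about 70 µM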
Procedure, shortened: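 A multiplexed format paired cell viability (CellTiter-Fluor fluorescence) with AhR-dependent luciferase output (ONE-Glo luminescence) in the same wells of HepG2 DRE-luc cells after 24 h compound exposure at 37C.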

[3] = qHTS assay to identify small molecule that activate the aryl hydrocarbon receptor (AhR) signaling pathway - cell viability counter screen (AID 743086);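 further: HepG2 liver cells carrying the AhR DRE luciferase reporter; series mostly up to about 70 µM; nearly all actives have a fitted effect of over 45% in size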
Procedure, shortened: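 Cytotoxicity counter screen: CellTiter-Fluor signal (30 min, 37 C) in 4000 HepG2 cells/well carrying the DRE-luciferase reporter, following 24 h compound exposure at 37 C.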

[4] = target: Peroxisome proliferator-activated receptor gamma (Homo sapiens) (UniProt P37231); test: qHTS assay to identify small molecule agonists of the peroxisome proliferator-activated receptor gamma (PPARg) signaling pathway (AID 743094; active means well fitted activation curve with a large enough effect in the signal ratio in the repeat runs, not every such curve was filed as active; the % refers to the signal ratio)
Procedure, shortened: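 Reporter activation was scored by fluorescence of cleaved LiveBLAzer B/G substrate (1 h, room temperature) in PPARg-bla HEK293H cells previously treated 17 h at 37C with DMSO-dissolved compounds.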

[5] = target: Peroxisome proliferator-activated receptor gamma (Homo sapiens) (UniProt P37231); test: qHTS assay to identify small molecule antagonists of the peroxisome proliferator-activated receptor gamma (PPARg) signaling pathway (AID 743191; calls by dose curve; further: series mostly up to about 63 µM; nearly all actives have a fitted effect of over 30% in size)
Procedure, shortened: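 Beta-lactamase reporter under UAS control in HEK293H PPARg-bla cells; compound treatment 17 h at 37C. Read-out: fluorescence intensity after 1 h room-temperature incubation with LiveBLAzer B/G FRET substrate.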

[6] = qHTS assay to identify small molecule antagonists of the peroxisome proliferator-activated receptor gamma (PPARg) signaling pathway - cell viability counter screen (AID 743194); further: nearly all actives have a fitted effect of over 55% in size
Procedure, shortened: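 Viability was measured as CellTiter-Glo luminescence in GeneBLAzer PPARg UAS-bla HEK293H cells. These cells had been exposed 17 h at 37 C to compounds together with rosiglitazone at 50 nM final, with the beta-lactamase readout taken in the same wells.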

[7] = qHTS assay for small molecule agonists of the antioxidant response element (ARE) signaling pathway (AID 743202; active means well fitted activation curve with a large enough effect in the signal ratio in the repeat runs, not every such curve was filed as active; the % refers to the signal ratio)
Procedure, shortened: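 Beta-lactamase reporter activity, read as fluorescence intensity, reflects ARE/Nrf2 pathway induction in HepG2 cells after 16 h compound exposure at 37 C; substrate loading was 2 h at room temperature.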

[8] = qHTS assay for small molecule agonists of the antioxidant response element (ARE) signaling pathway - cell viability counter screen (AID 743203; calls by dose curve; further: nearly all actives have a fitted effect of over 55% in size)
Procedure, shortened: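 Viability counter screen: stably transfected ARE-bla HepG2 line, 16 hrs compound exposure at 37C/5% CO2, ATP-based CellTiter-Glo luminescence measured in the reporter wells.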

[9] = qHTS assay for small molecule activators of the heat shock response signaling pathway - cell viability counter screen (AID 743209); further: nearly all actives have a fitted effect of over 50% in size
Procedure, shortened: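 Viability of HSE-bla HeLa cells is measured with CellTiter-Glo in the wells already used for the reporter read. Compound exposure lasts 5 h at 37 C, and luminescence is read after 30 min at room temperature.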

[10] = qHTS assay for small molecule activators of the heat shock response signaling pathway (AID 743210; active means well fitted activation curve with a large enough effect in the signal ratio in the repeat runs, with a control signal flat, not every such curve was filed as active; the % refers to the signal ratio;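 further: HeLa cells with beta-lactamase reporter driven by heat shock elements; series mostly up to about 63 µM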)
Procedure, shortened: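 Fluorescence from a cleaved B/G FRET substrate (2.5 h, room temp) reports HSE-driven beta-lactamase in HeLa cells treated 5 h at 37 C with DMSO-dissolved compounds.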

[11] = qHTS assay to identify small molecule agonists of the peroxisome proliferator-activated receptor delta (PPARd) signaling pathway - cell viability counter screen (AID 743211); further: nearly all actives have a fitted effect of over 55% in size
Procedure, shortened: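 Tox21 library compounds, delivered in DMSO, were incubated 17 h with PPARd-bla HEK293H cells; cytotoxicity was taken from CellTiter-Glo luminescence read 30 min after reagent addition.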

[12] = target: Peroxisome proliferator-activated receptor delta (Homo sapiens) (UniProt Q03181); test: qHTS assay to identify small molecule agonists of the peroxisome proliferator-activated receptor delta (PPARd) signaling pathway (AID 743212; calls by dose curve;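 further: HEK293H cells with PPARd UAS beta-lactamase reporter GeneBLAzer system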)
Procedure, shortened: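 Steps: seed PPARd-bla HEK293H cells; incubate 5 h, 37 C, 5% CO2; add compounds in DMSO; incubate, 37 C; add LiveBLAzer B/G FRET substrate; hold 2 h at room temperature; measure fluorescence.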

[13] = qHTS assay to identify small molecule agonists of the farnesoid-X-receptor (FXR) signaling pathway - cell viability counter screen (AID 743218); further: nearly all actives have a fitted effect of over 45% in size
Procedure, shortened: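 Viability of FXR-bla HEK 293T cells is measured by ATP-based CellTiter-Glo luminescence following 16 h compound treatment at 37 C and a prior 2 h room-temperature beta-lactamase substrate step.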

[14] = qHTS assay to identify small molecule antagonists of the farnesoid-X-receptor (FXR) signaling pathway - cell viability counter screen (AID 743221; active means well fitted cell-killing curve with a large enough effect in the repeat runs, not every such curve was filed as active; further: nearly all actives have a fitted effect of over 50% in size)
Procedure, shortened: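 Cytotoxicity is taken from ATP luminescence (CellTiter-Glo, 30 min, room temperature) in FXR-bla HEK 293T cells previously incubated 16 h at 37 C with compound and chenodeoxycholic acid at 50 uM final.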

[15] = target: Vitamin D3 receptor (Homo sapiens) (UniProt P11473); test: qHTS assay to identify small molecule agonists of the vitamin D receptor (VDR) signaling pathway (AID 743222; calls by dose curve)
Procedure, shortened: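 Fluorescence from cleaved LiveBLAzer B/G FRET substrate served as readout. VDR-bla cells had been treated 16 h at 37C with test compounds in DMSO, following a 4 h settling period, and substrate was loaded for 2 h at RT.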

[16] = target: Vitamin D3 receptor (Homo sapiens) (UniProt P11473); test: qHTS assay to identify small molecule antagonists of the vitamin D receptor (VDR) signaling pathway (AID 743223; active means well fitted inhibition curve with a large enough effect in the signal ratio in the repeat runs, not every such curve was filed as active; the % refers to the signal ratio)
Procedure, shortened: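 Quantitative HTS in VDR-bla reporter cells stimulated with 1alpha,25-dihydroxyvitamin D3, 3 nM final. Compound exposure 16 h, 37C, 5% CO2. Read-out: beta-lactamase FRET substrate fluorescence, 2 h RT.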

[17] = target: Peroxisome proliferator-activated receptor delta (Homo sapiens) (UniProt Q03181); test: qHTS assay to identify small molecule antagonists of the peroxisome proliferator-activated receptor delta (PPARd) signaling pathway (AID 743215; active means well fitted inhibition curve with a large enough effect in the signal ratio in the repeat runs, not every such curve was filed as active; the % refers to the signal ratio;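 further: cells stimulated with agonist L165041 at 300 nM final during compound exposure; series mostly up to about 62 µM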)
Procedure, shortened: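 Plated HEK293H PPARd-bla cells rested 5 h at 37 C and 5% CO2. Compound, then agonist L165041 at 300 nM final, was added; 17 h at 37 C followed. Substrate loading, 2 h room temperature, fluorescence measured.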

[18] = qHTS assay to identify small molecule antagonists of the peroxisome proliferator-activated receptor delta (PPARd) signaling pathway - cell viability counter screen (AID 743213); further: nearly all actives have a fitted effect of over 50% in size
Procedure, shortened: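 In this counter screen, HEK293H cells carrying a UAS-beta-lactamase reporter are co-treated with test compounds and 300 nM L165041 (final) for 17 h at 37 C; cell viability is quantified by CellTiter-Glo luminescence.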

[19] = target: Bile acid receptor (Homo sapiens) (UniProt Q96RI1); test: qHTS assay to identify small molecule antagonists of the farnesoid-X-receptor (FXR) signaling pathway (AID 743217; active means well fitted inhibition curve with a large enough effect in the signal ratio in the repeat runs, not every such curve was filed as active; the % refers to the signal ratio)
Procedure, shortened: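 Screen of the Tox21 10K library in quantitative HTS format using FXR-UAS-bla HEK 293T reporter cells. Agonist chenodeoxycholic acid, 50 uM final, added with compounds; 16 h incubation at 37 °C; beta-lactamase FRET fluorescence measured.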

[20] = target: Bile acid receptor (Homo sapiens) (UniProt Q96RI1); test: qHTS assay to identify small molecule agonists of the farnesoid-X-receptor (FXR) signaling pathway (AID 743220; active means well fitted activation curve with a large enough effect in the signal ratio in the repeat runs, not every such curve was filed as active; the % refers to the signal ratio)
Procedure, shortened: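 FXR-UAS-bla HEK 293T cells carrying a UAS-driven beta-lactamase reporter were plated for 5 h at 37C/5% CO2, then exposed to DMSO-dissolved Tox21 10K compounds for 16 h at 37C. A LiveBLAzer B/G FRET substrate was loaded for 2 h at room temperature before fluorescence reading.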
On the % scale 0 is the no-effect control and ±100 the full control effect.

Sequence of Peroxisome proliferator-activated receptor delta (Homo sapiens) (Q03181 whole entry, looked up): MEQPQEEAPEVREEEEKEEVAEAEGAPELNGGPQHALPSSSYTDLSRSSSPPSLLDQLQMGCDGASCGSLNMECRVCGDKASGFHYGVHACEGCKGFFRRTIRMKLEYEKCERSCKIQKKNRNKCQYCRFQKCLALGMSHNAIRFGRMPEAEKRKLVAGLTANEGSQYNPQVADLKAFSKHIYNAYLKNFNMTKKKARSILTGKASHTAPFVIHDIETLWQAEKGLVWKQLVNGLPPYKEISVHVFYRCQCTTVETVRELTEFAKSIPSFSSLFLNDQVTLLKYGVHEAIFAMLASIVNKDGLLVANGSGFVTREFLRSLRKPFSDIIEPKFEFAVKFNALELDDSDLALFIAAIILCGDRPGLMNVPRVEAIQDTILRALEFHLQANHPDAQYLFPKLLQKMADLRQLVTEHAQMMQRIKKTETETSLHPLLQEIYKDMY
Sequence of Aryl hydrocarbon receptor (Homo sapiens) (P35869 whole entry, looked up): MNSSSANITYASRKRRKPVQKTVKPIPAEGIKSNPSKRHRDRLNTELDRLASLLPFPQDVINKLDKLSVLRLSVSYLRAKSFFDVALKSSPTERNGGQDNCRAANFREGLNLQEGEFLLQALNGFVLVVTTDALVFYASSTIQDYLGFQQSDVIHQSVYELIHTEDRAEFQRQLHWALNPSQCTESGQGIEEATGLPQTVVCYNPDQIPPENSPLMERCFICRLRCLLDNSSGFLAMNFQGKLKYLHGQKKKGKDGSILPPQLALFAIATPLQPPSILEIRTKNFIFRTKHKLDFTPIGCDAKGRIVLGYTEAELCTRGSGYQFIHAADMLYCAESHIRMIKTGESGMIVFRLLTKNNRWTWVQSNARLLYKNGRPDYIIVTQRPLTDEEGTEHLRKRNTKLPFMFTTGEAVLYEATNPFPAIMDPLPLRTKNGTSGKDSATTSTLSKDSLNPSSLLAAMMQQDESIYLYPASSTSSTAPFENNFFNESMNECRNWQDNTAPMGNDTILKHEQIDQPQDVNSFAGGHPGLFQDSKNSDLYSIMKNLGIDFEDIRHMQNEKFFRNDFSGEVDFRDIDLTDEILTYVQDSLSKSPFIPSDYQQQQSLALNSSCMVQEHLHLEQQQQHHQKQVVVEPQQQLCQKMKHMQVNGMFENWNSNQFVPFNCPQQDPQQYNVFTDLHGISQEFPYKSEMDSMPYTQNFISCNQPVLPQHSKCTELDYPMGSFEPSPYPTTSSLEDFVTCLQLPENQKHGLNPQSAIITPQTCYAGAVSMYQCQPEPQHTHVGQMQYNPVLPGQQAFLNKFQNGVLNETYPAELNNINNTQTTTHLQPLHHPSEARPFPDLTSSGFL
Sequence of Vitamin D3 receptor (Homo sapiens) (P11473 whole entry, looked up): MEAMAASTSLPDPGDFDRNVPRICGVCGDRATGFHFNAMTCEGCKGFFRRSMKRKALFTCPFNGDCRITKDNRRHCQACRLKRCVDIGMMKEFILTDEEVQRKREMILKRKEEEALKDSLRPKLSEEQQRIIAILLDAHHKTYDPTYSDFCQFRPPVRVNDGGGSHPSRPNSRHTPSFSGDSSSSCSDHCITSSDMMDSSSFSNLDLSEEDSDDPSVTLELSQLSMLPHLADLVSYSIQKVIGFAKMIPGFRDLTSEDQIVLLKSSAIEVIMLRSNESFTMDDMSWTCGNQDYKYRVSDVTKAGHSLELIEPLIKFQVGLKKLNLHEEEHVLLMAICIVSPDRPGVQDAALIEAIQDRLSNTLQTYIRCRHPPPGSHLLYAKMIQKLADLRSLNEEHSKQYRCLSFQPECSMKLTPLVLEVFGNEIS
Sequence of Peroxisome proliferator-activated receptor gamma (Homo sapiens) (P37231 whole entry, looked up): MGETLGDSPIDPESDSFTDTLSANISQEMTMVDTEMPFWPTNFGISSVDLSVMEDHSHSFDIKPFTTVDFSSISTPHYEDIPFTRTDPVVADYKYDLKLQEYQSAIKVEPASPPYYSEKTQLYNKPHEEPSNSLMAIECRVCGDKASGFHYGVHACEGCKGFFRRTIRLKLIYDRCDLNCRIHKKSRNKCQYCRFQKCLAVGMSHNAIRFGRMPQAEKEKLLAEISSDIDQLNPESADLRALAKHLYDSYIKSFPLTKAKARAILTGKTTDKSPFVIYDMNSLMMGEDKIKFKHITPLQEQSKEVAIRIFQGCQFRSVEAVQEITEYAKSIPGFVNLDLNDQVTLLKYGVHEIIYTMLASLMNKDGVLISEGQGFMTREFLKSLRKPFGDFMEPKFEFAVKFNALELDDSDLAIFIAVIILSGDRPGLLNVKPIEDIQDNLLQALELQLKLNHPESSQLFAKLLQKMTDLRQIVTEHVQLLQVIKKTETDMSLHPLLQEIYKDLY
Sequence of Bile acid receptor (Homo sapiens) (Q96RI1 whole entry, looked up): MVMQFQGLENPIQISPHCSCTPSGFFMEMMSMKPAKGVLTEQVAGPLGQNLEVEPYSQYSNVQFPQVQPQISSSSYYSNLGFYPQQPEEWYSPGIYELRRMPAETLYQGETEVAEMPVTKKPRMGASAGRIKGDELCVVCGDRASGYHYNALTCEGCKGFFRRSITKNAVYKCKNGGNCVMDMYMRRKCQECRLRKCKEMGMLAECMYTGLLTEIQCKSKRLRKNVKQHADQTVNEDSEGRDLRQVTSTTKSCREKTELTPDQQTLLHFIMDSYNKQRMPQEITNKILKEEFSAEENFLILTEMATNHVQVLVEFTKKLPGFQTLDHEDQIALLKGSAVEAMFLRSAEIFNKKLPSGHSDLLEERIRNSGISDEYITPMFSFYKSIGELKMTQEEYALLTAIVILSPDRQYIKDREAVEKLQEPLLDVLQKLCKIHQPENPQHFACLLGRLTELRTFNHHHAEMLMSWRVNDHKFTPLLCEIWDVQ

C=CC(C)CCC=C(C)C (stereo unspecified)
inactive: Potency [1] | Potency [2] | Potency [3] | Potency [4] | Potency [5] | Potency [6] | Potency [7] | Potency [8] | outcome [9] | outcome [10] | Potency [11] | Potency [12] | Potency [13] | Potency [14] | outcome [15] | outcome [16]

CCCc1ccc(OC)cc1
inactive: Potency [1] | Potency [2] | Potency [3] | Potency [4] | Potency [5] | Potency [6] | Potency [7] | Potency [8] | outcome [9] | outcome [10] | Potency [11] | Potency [12] | outcome [17] | Potency [13] | Potency [14] | outcome [15]

COC=O
inactive: activity change, negative = cytotoxicity [1] 0.892% [at 8.47 µM] | activation [2] -0.706% [at 8.47 µM] | viability change, negative = cytotoxic [3] 14.9% [at 8.47 µM] | activation [4] 1.2% [at 7.08 µM] | ratio activity, negative = inhibition [5] 0.629% [at 5.95 µM] | activity change, negative = cytotoxicity [6] -0.602% [at 5.95 µM] | activation [7] -6.55% [at 8.36 µM] | viability change, negative = cytotoxic [8] -4.87% [at 8.36 µM] | activity change, negative = cytotoxicity [9] -11.9% [at 5.95 µM] | activity change, negative = cytotoxicity [11] -28.1% [at 5.95 µM] | activation [12] -8.76% [at 5.95 µM] | viability change, negative = cytotoxic [13] 22% [at 5.95 µM] | activity change, negative = cytotoxicity [14] 10.8% [at 5.95 µM]

CCOC(=O)CC(O)(CC(=O)OCC)C(=O)OCC
inactive: Potency [1] | Potency [2] | Potency [3] | Potency [4] | Potency [5] | Potency [6] | Potency [8] | outcome [9] | outcome [10] | Potency [11] | Potency [18] | Potency [13] | Potency [14] | outcome [15] | outcome [16]

O=S(=O)(O)c1cc(Cl)c(Cl)cc1Cl
inactive: Potency [1] | Potency [2] | Potency [3] | Potency [4] | Potency [5] | Potency [6] | Potency [8] | outcome [9] | outcome [10] | Potency [12] | Potency [18] | outcome [17] | Potency [13] | Potency [14] | outcome [15]

CC(C)CCCCCOC(=O)CS
inactive: Potency [1] | Potency [2] | Potency [3] | Potency [4] | Potency [5] | Potency [6] | Potency [8] | outcome [9] | outcome [10] | Potency [18] | Potency [13] | Potency [14]

O=[N+]([O-])c1ccc(Cl)cc1Cl
inactive: Potency [1] | Potency [2] | Potency [3] | Potency [4] | Potency [5] | Potency [6] | Potency [8] | outcome [10] | Potency [11] | Potency [12] | Potency [18] | outcome [17] | Potency [13] | Potency [14]

Nc1ncnc2c1ncn2[C@@H]1O[C@H](CO)[C@@H](O)[C@H]1O
inactive: Potency [1] | Potency [2] | Potency [3] | Potency [4] | Potency [5] | Potency [6] | Potency [8] | outcome [9] | outcome [10] | Potency [11] | Potency [18] | outcome [19] | Potency [13] | outcome [20] | outcome [15] | outcome [16]

CC(CN=Cc1ccccc1O)N=Cc1ccccc1O (stereo unspecified)
active: Potency [2] 27.3 µM
inactive: Potency [1] | Potency [3] | Potency [4] | Potency [5] | Potency [6] | Potency [8] | outcome [9] | outcome [10] | Potency [11] | Potency [12] | Potency [18] | Potency [13] | Potency [14]
